Data published in ChEMBL document CHEMBL3988442, “University of Dundee, Small-Polar-MMV Screening Library” (2021).
Out of some 48,000 compounds screened, about 13,000 (27%) showed an effect of 50% or more. The list shows a part of the results.

test system: Wolbachia pipientis; experiment: Anti-Wolbachia Cell-Based Screen; type: functional; set-up: scale not given: in the data most compounds retested in dose-response had high values; settings: 5 µM

SMILES | Percent Effect
CCNc1ncc(C(=O)NCc2csc(-c3ncccn3)n2)cn1 | -30.13%
CN(C)CCNC(=O)c1ccc2c(-c3nccs3)noc2c1 | -16.02%
CCn1nc(C)cc1C(=O)Nc1cc(F)ccc1OCC1CCCO1 (centres undefined) | -4.642%
O=C(O)C(F)(F)F.O=C(O)C(F)(F)F.c1csc(CN2CC3(CCN(Cc4ccsc4)C3)C2)n1 | -7.051%
Cc1cn(-c2ccccc2)nc1NS(=O)(=O)c1cccc(C(=O)O)c1 | 12.37%
Cc1nc(O)cc(CN2C[C@H](NC(=O)C3CCCC3)[C@@H](C3CC3)C2)n1 | 0%
Cc1csc(NC(=O)C2(C)CN(C)CCO2)n1 (centres undefined) | 103.9%
CC(C)COC(C)C(=O)NCc1cc(F)cc(F)c1 (centres undefined) | -4.135%
CN(C(=O)c1ccncc1F)c1ccccc1S(C)(=O)=O | 0.2118%
CC(C)N1CCC2(C=C(C(=O)N(C)C)c3ccccc32)CC1.O=C(O)C(F)(F)F | -1.303%
COC(=O)C(C)NCc1ccc2[nH]c(C)c(C)c2c1 (centres undefined) | -1.475%
CC(=O)NCC(=O)N1CCOC2(CCCN(c3cccnc3)C2)C1.O=C(O)C(F)(F)F (centres undefined) | -5.55%
CCS(=O)(=O)N1CCCC2(COCCN(c3cnccn3)C2)C1.O=C(O)C(F)(F)F (centres undefined) | -1.156%
Cc1nc2cc(C(=O)N(CCC#N)CC3CCCO3)ccc2[nH]1 (centres undefined) | 103.2%
Cc1cc(C2CCCN(CC(=O)Nc3nc4c(s3)CCC4)C2)n[nH]1 (centres undefined) | 7.579%
CN(Cc1noc(C2CC2)n1)C1CCCN(c2cccnn2)C1 (centres undefined) | 100.2%
CCNC(=O)NC(=O)CN1CCOC(c2cccc(Br)c2)C1 (centres undefined) | -11.97%
CC(C)(O)CN1CCN(C(=O)COC2CCCCC2)CC1 | -14.17%
Cc1nc(O)cc([C@@H]2CN(S(=O)(=O)N(C)C)C[C@H]2c2ccccc2F)n1 | 136.9%
O=C(c1ccc2cccc(F)c2n1)N1CCN(CCn2cccc2)CC1 | 4.444%
CN(C)c1nc(CNC(=O)NC2COc3ccccc32)cs1 (centres undefined) | -3.429%
Cc1ccc(CNC(C)c2ccc3[nH]c(=O)[nH]c3c2)s1 (centres undefined) | 0.5584%

SMILES | Percent Effect
CN(CC(=O)NCCC#N)C(c1ccccc1)c1ccccc1 | -3.756%
CC(C)N1CCc2[nH]nc(C(=O)N3CCOCC3)c2C1.O=C(O)C(F)(F)F.O=C(O)C(F)(F)F | -15.4%
COc1ccccc1C1CNCCN1C(C)=O (centres undefined) | 170.5%
CCn1cc2c(n1)C(COC)CN(Cc1ccccn1)C2 (centres undefined) | -2.413%
Cc1ccnc(NS(=O)(=O)c2cc(C(N)=O)n(C)c2)c1 | 8.268%
CN(CCCc1nccn1C)c1nccc(-c2cc(C(=O)O)ccn2)n1 | 93.19%
Cn1cnnc1C1CCCN(C(=O)NCCCn2cccn2)C1 (centres undefined) | 106.2%
O=C(O)C(F)(F)F.O=C(c1ccc(O)cc1)N1C[C@@H]2OCCN(c3ncccn3)[C@@H]2C1 | 101.3%
O=C(c1cnc(C2CC2)s1)N1CCCC(n2cccn2)C1 (centres undefined) | 6.794%
CC(CCNC(=O)N1CCC1)N(C)C(=O)OC(C)(C)C (centres undefined) | -2.382%
O=C(O)C(F)(F)F.O=C(O)C(F)(F)F.O=C(c1ccnnc1)N1CCN(Cc2ccncc2)c2ncccc2C1 | 96.92%
CN(C)CC1(O)CCN(C(=O)c2cnc(-c3cccnc3)nc2)C1 (centres undefined) | -2.107%
COCCN1CC2(CCCN(c3ncnc4[nH]cnc34)C2)CCC1=O (centres undefined) | 2.898%
O=C(Cc1ccc(S(=O)(=O)C(F)F)cc1)N1CCCC1 | -6.682%
NCc1cn(CC2CCCN(C(=O)NCCc3ccc(F)cc3)C2)nn1 (centres undefined) | -14.7%
Cc1cccc(CN2CCC3(CC(C(=O)NCC(C)C)=NO3)C2)c1 (centres undefined) | 117.4%
COc1ccc(S(=O)(=O)NC2(CC(N)=O)CCC2)cc1 | 1.65%
Cc1ccc(S(=O)(=O)N2C[C@H](C3CC3)[C@@H](N)C2)cc1F | -0.3318%
CCCc1[nH]n(C)c(=N)c1-c1ccc2c(c1)OCO2 | -1.578%
COc1ccc(CN(CC2CCCO2)C(=O)CN2CCCCC2=O)cc1 (centres undefined) | 3.552%
CCc1ccc(CN2CCc3c(nnn3C)C2COC)cc1.O=C(O)C(F)(F)F (centres undefined) | -3.58%
O=C(c1cc(C2CC2)[nH]n1)N1CCN(Cc2ccncc2)CC1 | 106.7%

SMILES | Percent Effect
CN1C[C@]2(CC[C@@H](C(=O)O)CC2)Oc2ccccc2C1=O | 130.9%
Cc1nc(C)n(C2CCCN(C(=O)Cc3cccnc3)C2)n1 (centres undefined) | -7.777%
CC(C)(C)c1nnc(CNc2c(F)cccc2-n2cccn2)o1 | -0.1409%
COc1ncc(-c2nccn2C(C)CCn2cccn2)cn1 (centres undefined) | -0.87%
O=C(NCC(Cc1cccc(F)c1)N1CCCC1=O)c1cnccn1 (centres undefined) | -11.28%
COc1cc(C2(C(=O)N3CCN(CC(C)(C)O)CC3)CC2)ccc1C | -9.844%
CC(C(N)=O)N1CCc2onc(-c3cccc(F)c3)c2C1 (centres undefined) | 31.58%
CCN1CCN(C)C(=O)C12CCN(Cc1csc(C)n1)CC2.O=C(O)C(F)(F)F | 113.1%
CNS(=O)(=O)C1CCN(c2cc(C(C)C)nc(C(C)C)n2)C1 (centres undefined) | 80.93%
CN(CC1CCN(c2ccccc2)C1)c1ccc(Cn2ccnc2)cn1 (centres undefined) | -14.61%
Cc1cc(Br)c(O)c(-c2nc(N3CCOCC3)sc2C)c1 | 133.3%
CNS(=O)(=O)Cc1ccc(CNC(=O)c2ccccn2)cc1 | 102.4%
Cn1cc(CCC(=O)N2CCCN(c3ncccc3C#N)CC2)cn1 | 89.9%
CN1C[C@@H]2CN(Cc3ccsc3)CCC[C@]2(C(=O)O)C1.O=C(O)C(F)(F)F.O=C(O)C(F)(F)F | 3.355%
O=C(Cc1cccc(O)c1)NCCNc1nccc(C(F)(F)F)n1 | -3.193%
CN(CCN1CCCCC1)C(=O)c1cc(CN2CCOCC2)on1 | 7.335%
O=C(NC[C@H]1OC[C@@H](NC2CCCCC2)[C@@H]1O)c1cccs1 | 2.272%
CC(C)CC(CCO)CNC(=O)N1CCOC2(CCCC2)C1 (centres undefined) | 9.888%
CN1CCN(Cc2ccccc2CNC(=O)c2ccc(Br)cc2F)CC1 | 7.367%
Cc1cc(C)n(-c2ccc(N3CCCSCC3)nc2)n1 | 0.3589%
CCOC(=O)NCC(=O)Nc1nc2ccccc2n1C(C)(C)C | 17.02%
Cc1cc(C)nc(NC2CCc3nc(C)nn3C2)n1 (centres undefined) | 12.23%

SMILES | Percent Effect
CCc1cnc(N2C[C@H]3C[C@H](C(=O)NC)[C@@H](C2)O3)nc1 | 2.577%
CCc1nnc(C(C)N2CCC(NC(=O)C3CCCCC3)CC2)o1 (centres undefined) | 111.1%
Cc1nc(N2CCN(C(=O)c3ccccc3)CC2)c2c(n1)c(C)nn2C | 38.43%
Cc1ccc(S(=O)(=O)NCCNC(=O)c2cncnc2C)cc1 | 2.217%
CC(NCc1ccc(F)cc1)c1ccc(S(C)(=O)=O)cc1 (centres undefined) | 8.945%
CSC(C)(C)CNC(=O)NC1CCSCC1 | -7.35%
Cn1cc(CCNC(=O)NCc2nnc3n2CCC3)cn1 | -8.052%
Cl.Cn1nc(C2CCN(C(=O)CN3CCCCC3)CC2)c2cccnc21 | 113.3%
CCn1c(N)nc2cc(C(=O)NCCc3ccccc3C)cnc21 | -8.06%
COc1ccc(C(=O)N2CCN(CCO)CC2)c(F)c1 | 102.7%
CC(C)(C(=O)N1CCC(CS(N)(=O)=O)CC1)c1ccccc1F | -25.38%
COc1cc(C)nc(N2CCN(C(=O)CCc3cscn3)CC2)n1 | -12.29%
CCNC(=O)NCc1cccc(N2CC=CC2)c1 | -0.5505%
COCCNC(=O)NCCCOC1CCCc2ccccc21 (centres undefined) | -3.457%
CC(C)OCCN1CCC(Nc2ncc(Br)cn2)CC1 | 82.04%
Cc1ccc2nc(CN3CCN(C4CCCC4)C(=O)C3)cc(O)c2c1 | 1.578%
CC(Cc1ccco1)NC(=O)CCn1cccn1 (centres undefined) | -2.22%
O=C(NCC1CN(c2ncccn2)Cc2nccn2C1)c1cccnc1.O=C(O)C(F)(F)F (centres undefined) | 8.129%
CC(=O)N1CCC(c2nccnc2-c2ccc(F)c(F)c2)CC1 | 101.1%
Cc1cccc(C(C)(C)CNC(=O)CN(C)c2cnccn2)c1 | 2.301%
Cc1nn(C)cc1CNC(=O)c1cn(CCC2CCCCN2)nn1 (centres undefined) | 3.544%
Cc1nc2ccc(C(=O)N3CCn4c(nnc4C4CC4)C3)cc2nc1C | 122.4%

SMILES | Percent Effect
CN1CCCc2cc(NC(=O)N3CCOC(C(N)=O)C3)ccc21 (centres undefined) | -7.642%
Cc1occc(=O)c1OCc1noc(C(=O)NCC(C)C)n1 | 118%
O=C(NC1CC1)[C@@H]1CCO[C@@H]2CCN(CCc3ccccc3)C[C@@H]21.O=C(O)C(F)(F)F | 121.8%
CN(C)C(=O)N1CC(=O)NCC12CCN(C(=O)c1ccco1)C2 (centres undefined) | -32.82%
CN1C[C@@H](N)C[C@H]1c1nc(-c2ccc3c(c2)OCO3)no1 | -7.718%
Cc1csc(C(C)(C)NCCCS(C)(=O)=O)n1 | -31.79%
Cc1ccc(F)c(NS(=O)(=O)c2cc3c(c(C(=O)O)c2)OCCO3)c1 | 118.3%
Cc1cccc(N(CCC(N)=O)CC(=O)NC2CCCC2)c1 | -5.461%
Cn1cccc(NC(=O)COc2ccc(Cl)cc2)c1=O | -8.548%
Cc1cc2c(=O)n(CCSc3cnn[nH]3)cnc2s1 | 114.6%
CC(C)(C)N1CCN(C(=O)c2cccnc2-n2cncn2)CC1 | -9.982%
CCN1C(=O)CCC12CCN(S(=O)(=O)c1ccccc1)CC2 | -5.531%
COCCN1CCN(C(=O)c2cc(C(C)C)on2)[C@H]2CS(=O)(=O)C[C@H]21 | 8.676%
CC(C)c1cc(NC(=O)CN2CCCC2Cn2cccn2)on1 (centres undefined) | -0.3726%
CC1(C)Cc2nc(C(C)(C)C)ncc2C(NC(=O)Cc2nnn[nH]2)C1 (centres undefined) | 84.56%
CCc1ccccc1OCCN(C)C(=O)CCN1CCCCO1 | -13.9%
Cc1ncc(CN2CCN(C(=O)C3CCC3)[C@@H]3CS(=O)(=O)C[C@@H]32)cn1 | 112.3%
Cc1nccc(N2CC[C@@H]3[C@@H](CCC(=O)N3CCc3ccccc3)C2)n1 | -6.653%
COc1cc(CNC2CCCc3c2cnn3C)cc(OC)c1.Cl (centres undefined) | 0.06204%
Cc1nc(-c2ccccc2)sc1C(=O)N(C1CC1)C1CC(=O)NC1=O (centres undefined) | -7.701%
CC(C#N)CN(C)C(=O)CCNC(=O)OC(C)(C)C (centres undefined) | 95.62%
